Results: publication PMC7862700, “An all-to-all approach to the identification of sequence-specific readers for epigenetic DNA modifications on cytosine”

Experiments:
Test in all cases: DAPPL (digital affinity profiling via proximity ligation, sequencing); 10 mM Tris-HCl pH 7.5, 50 mM NaCl, 1 mM DTT, 4% glycerol, room temperature, 30 min; GST-TFs on glutathione beads, 16-mer random dsDNA library, 0.1% formaldehyde crosslink after washing; high values mean tight binding
Conditions in all cases: protein: recombinant; tags: N-terminal GST; dsDNA, one strand shown
[1] = biological target: T1, FLI1 (Homo sapiens, UniProt Q01543 1-452)
T1 sequence: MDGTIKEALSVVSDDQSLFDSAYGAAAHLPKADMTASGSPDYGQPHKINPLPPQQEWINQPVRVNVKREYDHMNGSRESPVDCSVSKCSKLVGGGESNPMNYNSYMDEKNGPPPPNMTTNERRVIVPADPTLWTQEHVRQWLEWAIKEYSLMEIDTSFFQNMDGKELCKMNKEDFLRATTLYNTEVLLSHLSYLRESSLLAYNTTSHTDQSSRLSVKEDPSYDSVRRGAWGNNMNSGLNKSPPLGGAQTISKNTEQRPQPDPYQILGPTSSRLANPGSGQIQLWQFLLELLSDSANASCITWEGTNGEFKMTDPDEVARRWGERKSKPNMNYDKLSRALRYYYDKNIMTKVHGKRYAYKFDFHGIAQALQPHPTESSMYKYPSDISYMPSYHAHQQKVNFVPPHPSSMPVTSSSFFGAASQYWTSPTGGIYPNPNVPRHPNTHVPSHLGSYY
Method in brief: (§1)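 Binding signal is defined as a hexamer's read frequency for one factor over its frequency for the tag-only sample. To obtain reads, GST-fused human transcription factors were expressed in yeast, captured on glutathione beads, barcoded with DNA and pooled with that sample. Pools met 200 nmole of a 16-mer random double-stranded DNA library in Tris/NaCl/DTT/glycerol buffer for 30 min at room temperature before washing, 0.1% formaldehyde crosslinking, proximity ligation (BsaI/T4 ligase, 1 h, 37 °C), PCR and Illumina NextSeq500 sequencing.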

[2] = biological target: T2, ELK1 (Homo sapiens, UniProt P19419 1-428)
T2 sequence: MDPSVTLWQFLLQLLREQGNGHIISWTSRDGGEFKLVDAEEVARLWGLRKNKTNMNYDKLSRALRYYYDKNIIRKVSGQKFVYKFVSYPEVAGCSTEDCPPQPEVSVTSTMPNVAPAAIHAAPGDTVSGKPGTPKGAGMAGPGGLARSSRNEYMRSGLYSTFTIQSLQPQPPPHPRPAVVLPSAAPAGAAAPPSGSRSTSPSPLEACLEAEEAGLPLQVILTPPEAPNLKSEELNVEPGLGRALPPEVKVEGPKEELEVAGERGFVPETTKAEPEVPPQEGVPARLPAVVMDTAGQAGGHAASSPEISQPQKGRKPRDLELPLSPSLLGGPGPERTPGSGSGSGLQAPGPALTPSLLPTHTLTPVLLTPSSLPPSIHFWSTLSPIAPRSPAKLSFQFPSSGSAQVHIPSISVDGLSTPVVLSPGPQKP
Method in brief: as §1

[3] = biological target: T3, GABPA (Homo sapiens, UniProt Q06546 1-454)
T3 sequence: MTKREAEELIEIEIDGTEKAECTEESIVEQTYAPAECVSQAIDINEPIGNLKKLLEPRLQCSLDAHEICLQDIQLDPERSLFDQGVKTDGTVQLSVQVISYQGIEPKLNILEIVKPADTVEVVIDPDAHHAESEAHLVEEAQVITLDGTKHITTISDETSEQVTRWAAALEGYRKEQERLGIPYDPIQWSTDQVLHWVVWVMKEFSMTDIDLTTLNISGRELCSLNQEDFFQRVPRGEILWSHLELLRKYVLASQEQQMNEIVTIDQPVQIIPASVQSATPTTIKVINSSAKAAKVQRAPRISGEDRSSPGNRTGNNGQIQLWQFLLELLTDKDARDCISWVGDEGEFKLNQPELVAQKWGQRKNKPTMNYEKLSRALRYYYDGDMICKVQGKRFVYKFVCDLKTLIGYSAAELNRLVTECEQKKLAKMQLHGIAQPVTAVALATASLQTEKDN
Method in brief: as §1

[4] = biological target: T4, ERG (Homo sapiens, UniProt P11308 1-479)
T4 sequence: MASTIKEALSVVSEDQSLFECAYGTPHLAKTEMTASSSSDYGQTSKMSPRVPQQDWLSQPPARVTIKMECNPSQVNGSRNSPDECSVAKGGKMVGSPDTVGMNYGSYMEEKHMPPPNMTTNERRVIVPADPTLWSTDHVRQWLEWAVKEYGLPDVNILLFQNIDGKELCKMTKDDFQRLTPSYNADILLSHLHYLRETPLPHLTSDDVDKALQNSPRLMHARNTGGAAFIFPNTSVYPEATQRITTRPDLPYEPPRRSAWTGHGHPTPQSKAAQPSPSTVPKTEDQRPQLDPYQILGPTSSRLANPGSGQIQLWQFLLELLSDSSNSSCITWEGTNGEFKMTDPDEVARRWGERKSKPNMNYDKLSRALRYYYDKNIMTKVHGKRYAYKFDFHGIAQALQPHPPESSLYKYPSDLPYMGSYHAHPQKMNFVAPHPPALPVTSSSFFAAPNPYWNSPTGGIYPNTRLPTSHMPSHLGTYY
Method in brief: as §1

[5] = biological target: ELF1 (Homo sapiens, UniProt P32519 1-619)
Sequence of ELF1 (P32519 whole entry): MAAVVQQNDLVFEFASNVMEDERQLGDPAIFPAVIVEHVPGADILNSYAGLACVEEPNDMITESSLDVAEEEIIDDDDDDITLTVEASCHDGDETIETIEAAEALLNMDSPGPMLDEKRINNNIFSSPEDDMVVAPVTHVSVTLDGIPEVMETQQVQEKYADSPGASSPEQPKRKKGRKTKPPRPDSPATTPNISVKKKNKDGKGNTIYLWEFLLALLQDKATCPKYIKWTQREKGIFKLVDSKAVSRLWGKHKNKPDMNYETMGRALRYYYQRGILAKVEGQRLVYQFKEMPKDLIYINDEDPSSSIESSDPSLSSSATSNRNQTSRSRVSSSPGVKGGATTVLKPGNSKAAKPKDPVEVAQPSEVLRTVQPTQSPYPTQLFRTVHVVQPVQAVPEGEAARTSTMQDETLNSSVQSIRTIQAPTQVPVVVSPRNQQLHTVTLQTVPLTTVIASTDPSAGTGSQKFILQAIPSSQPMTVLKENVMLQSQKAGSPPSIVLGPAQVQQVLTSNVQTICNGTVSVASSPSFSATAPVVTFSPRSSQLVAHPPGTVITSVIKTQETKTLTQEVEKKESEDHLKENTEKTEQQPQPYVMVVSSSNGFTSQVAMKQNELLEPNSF
Method in brief: as §1

[6] = biological target: T5, EHF (Homo sapiens, UniProt Q9NZC4 1-300)
T5 sequence: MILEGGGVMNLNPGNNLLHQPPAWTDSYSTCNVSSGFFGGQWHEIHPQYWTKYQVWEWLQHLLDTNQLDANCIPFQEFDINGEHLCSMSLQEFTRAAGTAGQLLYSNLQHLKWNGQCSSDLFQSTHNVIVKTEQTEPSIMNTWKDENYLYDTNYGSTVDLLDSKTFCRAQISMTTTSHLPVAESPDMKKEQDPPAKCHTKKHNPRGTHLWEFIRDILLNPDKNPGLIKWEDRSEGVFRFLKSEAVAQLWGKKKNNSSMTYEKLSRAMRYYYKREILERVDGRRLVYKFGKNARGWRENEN
Method in brief: as §1

[7] = biological target: SPI1 (Homo sapiens, UniProt P17947 1-270)
Method in brief: as §1

[8] = biological target: SPIB (Homo sapiens, UniProt Q01892 1-262)
Sequence of SPIB (Q01892 whole entry): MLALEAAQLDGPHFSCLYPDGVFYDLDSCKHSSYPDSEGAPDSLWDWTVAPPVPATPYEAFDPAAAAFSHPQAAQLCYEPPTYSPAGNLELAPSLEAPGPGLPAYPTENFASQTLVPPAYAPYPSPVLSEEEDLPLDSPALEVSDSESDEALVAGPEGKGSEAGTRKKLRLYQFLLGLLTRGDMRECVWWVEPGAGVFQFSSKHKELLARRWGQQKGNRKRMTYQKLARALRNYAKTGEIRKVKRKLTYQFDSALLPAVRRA
Method in brief: as §1

[9] = biological target: T6, ELK3 (Homo sapiens, UniProt P41970 1-407)
T6 sequence: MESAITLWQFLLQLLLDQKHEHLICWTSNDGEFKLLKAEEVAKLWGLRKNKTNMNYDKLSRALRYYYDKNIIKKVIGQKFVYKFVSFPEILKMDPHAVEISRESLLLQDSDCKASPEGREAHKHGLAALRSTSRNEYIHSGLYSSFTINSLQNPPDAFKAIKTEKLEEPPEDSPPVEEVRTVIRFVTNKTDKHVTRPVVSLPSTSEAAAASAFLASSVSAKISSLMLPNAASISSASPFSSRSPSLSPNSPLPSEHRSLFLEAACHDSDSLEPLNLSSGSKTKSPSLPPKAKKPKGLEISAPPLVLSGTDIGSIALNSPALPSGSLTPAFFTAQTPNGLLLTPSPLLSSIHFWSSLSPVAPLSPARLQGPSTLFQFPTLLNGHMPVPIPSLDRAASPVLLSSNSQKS
Method in brief: as §1

Sequence	binding signal [1]	binding signal [2]	binding signal [3]	binding signal [4]	binding signal [5]	binding signal [6]	binding signal [7]	binding signal [8]	binding signal [9]
TCCGAC	1.42 fold enrichment (6-mer frequency, TF over GST control)	1.47 fold enrichment (6-mer frequency, TF over GST control)	1.32 fold enrichment (6-mer frequency, TF over GST control)	1.46 fold enrichment (6-mer frequency, TF over GST control)	1.42 fold enrichment (6-mer frequency, TF over GST control)	1.46 fold enrichment (6-mer frequency, TF over GST control)	1.37 fold enrichment (6-mer frequency, TF over GST control)	1.46 fold enrichment (6-mer frequency, TF over GST control)	1.56 fold enrichment (6-mer frequency, TF over GST control)
TCTGAT	1.15 fold enrichment (6-mer frequency, TF over GST control)	1.21 fold enrichment (6-mer frequency, TF over GST control)	1.29 fold enrichment (6-mer frequency, TF over GST control)	1.1 fold enrichment (6-mer frequency, TF over GST control)	1.27 fold enrichment (6-mer frequency, TF over GST control)	1.25 fold enrichment (6-mer frequency, TF over GST control)	1.11 fold enrichment (6-mer frequency, TF over GST control)	1.31 fold enrichment (6-mer frequency, TF over GST control)	1.14 fold enrichment (6-mer frequency, TF over GST control)
TCCATG	1.17 fold enrichment (6-mer frequency, TF over GST control)	1.18 fold enrichment (6-mer frequency, TF over GST control)	1.1 fold enrichment (6-mer frequency, TF over GST control)	1.09 fold enrichment (6-mer frequency, TF over GST control)	1.11 fold enrichment (6-mer frequency, TF over GST control)	1.17 fold enrichment (6-mer frequency, TF over GST control)	1.1 fold enrichment (6-mer frequency, TF over GST control)	1.13 fold enrichment (6-mer frequency, TF over GST control)	1.24 fold enrichment (6-mer frequency, TF over GST control)
ACATTT	1.63 fold enrichment (6-mer frequency, TF over GST control)	1.48 fold enrichment (6-mer frequency, TF over GST control)	1.43 fold enrichment (6-mer frequency, TF over GST control)	1.56 fold enrichment (6-mer frequency, TF over GST control)	1.46 fold enrichment (6-mer frequency, TF over GST control)	1.49 fold enrichment (6-mer frequency, TF over GST control)	1.41 fold enrichment (6-mer frequency, TF over GST control)	1.53 fold enrichment (6-mer frequency, TF over GST control)	1.36 fold enrichment (6-mer frequency, TF over GST control)
TACGAT	1.14 fold enrichment (6-mer frequency, TF over GST control)	1.09 fold enrichment (6-mer frequency, TF over GST control)	1.17 fold enrichment (6-mer frequency, TF over GST control)	1.11 fold enrichment (6-mer frequency, TF over GST control)	1.11 fold enrichment (6-mer frequency, TF over GST control)	1.03 fold enrichment (6-mer frequency, TF over GST control)	1.09 fold enrichment (6-mer frequency, TF over GST control)	1.14 fold enrichment (6-mer frequency, TF over GST control)	1.09 fold enrichment (6-mer frequency, TF over GST control)
CCCTTA	1.29 fold enrichment (6-mer frequency, TF over GST control)	1.24 fold enrichment (6-mer frequency, TF over GST control)	1.24 fold enrichment (6-mer frequency, TF over GST control)	1.28 fold enrichment (6-mer frequency, TF over GST control)	1.3 fold enrichment (6-mer frequency, TF over GST control)	1.32 fold enrichment (6-mer frequency, TF over GST control)	1.31 fold enrichment (6-mer frequency, TF over GST control)	1.35 fold enrichment (6-mer frequency, TF over GST control)	1.25 fold enrichment (6-mer frequency, TF over GST control)
TAACTA	1.36 fold enrichment (6-mer frequency, TF over GST control)	1.29 fold enrichment (6-mer frequency, TF over GST control)	1.46 fold enrichment (6-mer frequency, TF over GST control)	1.42 fold enrichment (6-mer frequency, TF over GST control)	1.32 fold enrichment (6-mer frequency, TF over GST control)	1.27 fold enrichment (6-mer frequency, TF over GST control)	1.3 fold enrichment (6-mer frequency, TF over GST control)	1.35 fold enrichment (6-mer frequency, TF over GST control)	1.32 fold enrichment (6-mer frequency, TF over GST control)
